# Source: PubChem
# Lassa entry inh: blocks Lassa virus binding to or entry into cells. Lassa virus pseudotype entry inhibition, cell reporter. 300,000 compounds, 1.2% hits. Potency, µM (doses to about 37.9 µM), inactives show top-dose activity change, negative = inhibition, usual class: inhibitors; calls by dose curve; tested in HEK293 cells; further: nearly all actives have a fitted effect of over 50% in size
# Sm TGR block: blocks Schistosoma mansoni thioredoxin glutathione reductase; purified TGR, DTNB reduction, TNB absorbance 405 nm; Potency, µM (titrated, usually from 114 µM), without a hit: top-dose activity change, negative = inhibition, most hits filed as inhibitors; 360,000 compounds, 3% hits; further: nearly all actives have a fitted effect of over 60% in size
#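 Kinetic colorimetric format: TGR-catalysed, NADPH-driven DTNB reduction monitored via TNB absorbance. Enzyme dispensed at 20 nM; compound exposure 15 min at room temperature before reaction start.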
# FMDV antiviral: blocks foot and mouth disease virus; FMDV antiviral cell-based qHTS; 410,000 compounds, 1.2% hits; AID 1159524; Potency, µM (series often up to 57.9 µM), inactives show at the highest dose activity change, negative = inhibition, actives largely listed as inhibitors; calls by dose curve; tested in HEK293T cells; further: read-out not given here; nearly all actives have a fitted effect of over 45% in size
# HCV inhibitor: blocks hepatitis C virus. Huh7.5.1 HCVcc-Cre infection, luciferase reporter, 44 h. Potency, µM (top dose mostly 41.8 µM), for the others: top-dose activity change, negative = inhibition, hits mostly inhibitors. 340,000 compounds, 3.4% hits. AID 651820
#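 Cells (1,000/well) were plated 4 h before compound, then infected with HCVcc-Cre virus (~0.5 moi). After 44 h further culture, infection was read as luciferase luminescence following a 15 min substrate incubation at room temperature.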
# RE007 growth inh: less growth of the S. pombe RE007 Vpr strain; S. pombe RE007 Vpr strain, BacTiter-Glo ATP luminescence, 24 h; Potency, µM (doses to about 92.2 µM), for inactives: top-dose activity change, negative = less growth, usual class: inhibitors; 360,000 compounds, 0.21% hits; AID 651644; active means well fitted falling curve with a large enough effect; inconclusive means small, poorly fitted or top-dose-only effect; inactive means no such curve, though single readings can be large or run the other way; further: nearly all actives have a fitted effect of over 50% in size
#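 Fission yeast RE007 carrying one integrated HIV-1 vpr copy, seeded at OD 0.01 in PMG+AL medium with 23 nL pinned compound. Grown 24 h at 30 degrees; viability read by BacTiter-Glo luminescence after 5 min.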
# MARV entry inh: Marburg virus entry inhibition | Marburg virus pseudotyped entry inhibition, cell reporter | Potency, µM (doses to about 37.8 µM), without a hit: top-dose activity change, negative = inhibition, actives largely listed as inhibitors | 300,000 compounds, 1.8% hits | AID 540276; calls by dose curve; tested in HEK293 cells
# * marks the source's active call; other numbers are inactive results; ? = inconclusive; / = no result shown; [ ] = dose if it differs, or a comment. Most compounds without a hit are left out; they make up all but 7.2% or so of the library. Unless noted, the call rests on the fitted dose curve; in most records, active means well fitted curve in the direction sought with a large enough effect; inconclusive means small, poorly fitted or top-dose-only effect, or another doubt; inactive means no such curve, though single readings can be large; an effect the other way counts as inactive or inconclusive. On the % scale 0 is the no-effect control and ±100 the full control effect; potency means the concentration at half of the fitted maximal effect.
SMILES,Lassa entry inh,Sm TGR block,FMDV antiviral,HCV inhibitor,RE007 growth inh,MARV entry inh
COc1ccc(-c2nn(-c3ccccc3)cc2/C=N/n2cnnc2)cc1OC,1%,-1%,-18%,?,7%,3%
O=C(Nc1ccc2oc(-c3ccccc3Cl)nc2c1)c1cncc(Br)c1,?,0%,61%,18µM*,-11%,?
COc1ccc(N=Cc2c(O)c3ccccc3n2C(C)=O)cc1,/,28µM*,34%,?,?,/
Cc1ccc(N2CCN(C(=O)c3cc(C(=O)c4ccccc4C)c[nH]3)CC2)c(C)c1,/,/,-23%,11µM*,33%,/
COc1ccc(OC)c(CCNC(=O)c2ccc(CS(=O)Cc3ccc(Cl)cc3)o2)c1 (stereo unspecified),/,4%,-21%,10µM*,3%,/
COc1ccc(/C=C/C(=O)Nc2cccc(S(=O)(=O)N3CCCC3)c2)cc1OC,?,12%,?,10µM*,10%,?
CCCCOc1ccc(-c2c(C#N)c(N)nc(SCC(N)=O)c2C#N)cc1,4.5µM*,-14%,?,5µM*,26%,?
CC(C)c1nn2c(=O)cc(COC(=O)c3ccccc3NC(=O)c3cccc(Cl)c3)nc2s1,17%[46.1 µM],53%,8.9µM*,/,/,/
O=C(c1ccc(F)cc1)C1CCN(Cc2ccccc2F)CC1,/,/,-9%,/,-3%,/
CCN1C(=O)C(CC(=O)Nc2ccc(Br)cc2)N(CCCc2ccccc2)C1=S (stereo unspecified),13µM*,-36%,?,?,2%,?
Cc1ccc(Nc2c(-c3ccccn3)nc3cc(C)ccn23)cc1,?,3%,?,2.8µM*,-17%,?
CSc1nn(CC(=O)Nc2cc(C)ccc2C)c(N)c1S(=O)(=O)c1ccccc1,?,3%,?,/,/,/
CC(C)c1nn2c(=O)cc(COC(=O)C3CCCCC3)nc2s1,10%[46.1 µM],3%,24%,/,/,/
O=C(Cn1c(=O)n(-c2cccc(Cl)c2)c(=O)c2sc3ccccc3c21)N1CCCC1,-19%[46.1 µM],1%,-6%,/,/,-3%[46.1 µM]
O=C(NCCc1ccccc1)C1CCC(CNS(=O)(=O)c2ccc(Cl)cc2)CC1 (stereo unspecified),?,14%,31%,/,/,/
CSC1=C(C#N)C(=O)NC(c2ccc(Cl)cc2)S1 (stereo unspecified),-2%,10µM*,20µM*,0%,8%,-12%[46.1 µM]
CSc1nc(O)c(C(c2ccccc2)c2c(O)nc(SC)[nH]c2=O)c(=O)[nH]1,/,7.9µM*,6%,3%,3%,/
Oc1c(CN2CCN(c3ccccc3)CC2)cc(Br)c2cccnc12,/,40µM*,?,?,3%,/
CC(C)n1cnc2c(NCc3ccccc3)cc(N[C@H](C)CO)cc21,/,/,8.9µM*,?,?,/
C[C@@H]1O[C@@H](O[C@H]2C[C@@H](O)[C@]3(CO)[C@@H]4C(CC[C@]3(O)C2)[C@@]2(O)CC[C@H](C3=CC(=O)OC3)[C@@]2(C)C[C@H]4O)[C@H](O)[C@H](O)[C@H]1O (stereo partly specified),/,/,?,/,/,0.032µM*
Cc1ccc(NC(=O)c2cc3c(s2)CCCC3)cc1S(=O)(=O)Nc1ccccc1Cl,11µM*,-10%,-18%,?,0%,?
COc1cccc(C(=O)NC(C)c2nnc3n2CCN(CC=C(C)C)CC3)c1 (stereo unspecified),/,/,-5%,/,/,/
CCCCc1nn2c(=O)cc(COC(=O)c3ccccc3NC(=O)c3ccccc3OC)nc2s1,16%[46.1 µM],9%,0%,/,/,/
O=C(O)c1cc2nc(-c3ccccc3)cc(-c3ccccc3)n2n1,-2%,-4%,-13%,2%,3%,2%[46.1 µM]
Cc1cccc(C#Cc2ccccc2)n1,?,?,37%,1.1µM*,-13%,?
CCOC(=O)c1c(C)[nH]c(C)c1S(=O)(=O)N1CCC(C(=O)Nc2ccc(C)cn2)CC1,27%[46.1 µM],33%,-15%,/,/,/
